Drawing on publication PMC8384837, “Expanding the binding specificity for RNA recognition by a PUF domain”, this text covers binding signal for 11 sequences.

Holding throughout (test): yeast three-hybrid, YBZ-1, SC-Leu-His + 0.5 mM 3-AT, 4 days
Settings in all cases: tags: N-Gal4 AD-HA kept; label: inside an RPR1-promoter hybrid RNA with tandem MS2 sites; ssRNA

One test has as its target PUM1 PUF domain R3-RVA (Homo sapiens, UniProt Q14671 828-1176, C935R;R936V;Q939A). The method in brief: (§1)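 The interaction score is the log change in how often each variant appears, from input to selection. Frequencies came from PCR-amplified, Illumina-sequenced repeat regions of Pumilio-1 PUF domain libraries grown in strain YBZ-1 (LexA–MS2 coat fusion, HIS3 reporter) alongside matching RNA elements. Input plates were SC-Leu and selection plates were SC-Leu-His + 0.5 mM 3-AT, each for four days, and the log2 calculation used a pseudocount of 1 where a variant was absent.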

Another test addresses PUM1 PUF domain R3-VYW (Homo sapiens, UniProt Q14671 828-1176, C935V;R936Y;Q939W). Put shortly: as §1
A further test concerns the target PUM1 PUF domain R4-GRN (Homo sapiens, UniProt Q14671 828-1176, N971G;H972R;Q975N). The method in brief:
as §1

The next test concerns the target PUM1 PUF domain R4-APF (Homo sapiens, UniProt Q14671 828-1176, N971A;H972P;Q975F). Put shortly: as §1
A further test has as its target PUM1 PUF domain R5-FRM (Homo sapiens, UniProt Q14671 828-1176, C1007F;Q1011M). The method in brief: as §1
Another test has as its target PUM1 PUF domain R5-GMR (Homo sapiens, UniProt Q14671 828-1176, C1007G;R1008M;Q1011R). The method in brief:
as §1

A further test has as its target PUM1 PUF domain R8-TYK (Homo sapiens, UniProt Q14671 828-1176, N1122T;Q1126K). The method in brief: as §1
For the next test, the target named is T1, PUM1 PUF domain R6-DFE (Homo sapiens, UniProt Q14671 828-1176, N1043D;Y1044F;Q1047E).
T1 sequence: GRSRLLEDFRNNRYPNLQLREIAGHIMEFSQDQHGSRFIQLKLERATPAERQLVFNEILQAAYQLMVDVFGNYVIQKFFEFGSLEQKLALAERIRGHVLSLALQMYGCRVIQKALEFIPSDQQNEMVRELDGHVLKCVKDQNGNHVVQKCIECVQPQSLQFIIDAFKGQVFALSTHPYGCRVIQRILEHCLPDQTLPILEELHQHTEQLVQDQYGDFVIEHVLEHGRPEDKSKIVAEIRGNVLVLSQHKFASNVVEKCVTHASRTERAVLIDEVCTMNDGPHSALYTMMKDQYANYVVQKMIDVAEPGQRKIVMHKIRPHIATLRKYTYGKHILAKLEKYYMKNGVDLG
Put shortly: as §1

A further test deals with PUM1 PUF domain R7-KRL (Homo sapiens, UniProt Q14671 828-1176, S1079K;N1080R;E1083L). The method in brief: as §1
The target in the next test is PUM1 PUF domain R2-GWF (Homo sapiens, UniProt Q14671 828-1176, N899G;Y900W;Q903F). The method in brief:
as §1

Sequence of PUM1 PUF domain R5-GMR (Q14671 828-1176 C1007G/R1008M/Q1011R): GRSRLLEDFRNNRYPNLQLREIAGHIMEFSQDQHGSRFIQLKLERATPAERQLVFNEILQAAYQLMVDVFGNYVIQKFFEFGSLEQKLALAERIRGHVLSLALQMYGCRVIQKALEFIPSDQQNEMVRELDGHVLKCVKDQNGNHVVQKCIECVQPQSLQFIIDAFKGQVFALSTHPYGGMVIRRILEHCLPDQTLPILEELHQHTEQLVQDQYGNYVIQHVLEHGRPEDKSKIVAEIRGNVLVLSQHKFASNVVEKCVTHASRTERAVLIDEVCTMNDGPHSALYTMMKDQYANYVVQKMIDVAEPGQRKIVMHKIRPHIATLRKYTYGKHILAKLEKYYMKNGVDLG
Sequence of PUM1 PUF domain R8-TYK (Q14671 828-1176 N1122T/Q1126K): as the sequence (Q14671 828-1176 C1007G/R1008M/Q1011R) above, with G180C, M181R, R184Q, N295T, Q299K counted along it

In the case of “GGCUAGAACUAGUGGAUCCCCCGGCGCCCGGCGGCUCGAGCCCGGGUAAGUGUAAUUAGUCUGCAUGCCGCCGGGCGCCAUGCCUGCAGGUCGACUCUAGAAAACAUG”, the binding signal is 2.31 log2 enrichment (interaction score) in the test with PUM1 PUF domain R3-RVA and 4.86 log2 enrichment (interaction score) with PUM1 PUF domain R3-VYW. Regarding “GGCUAGAACUAGUGGAUCCCCCGGCGCCCGGCGGCUCGAGCCCGGGUAAGUGUAAAUAGUCUGCAUGCCGCCGGGCGCCAUGCCUGCAGGUCGACUCUAGAAAACAUG”, the binding signal was 2.76 log2 enrichment (interaction score) with PUM1 PUF domain R4-GRN; 3.52 log2 enrichment (interaction score) with PUM1 PUF domain R4-APF; 6.32 log2 enrichment (interaction score) with PUM1 PUF domain R3-VYW; 3.16 log2 enrichment (interaction score) in the test with PUM1 PUF domain R5-FRM; 0.88 log2 enrichment (interaction score) in the test with PUM1 PUF domain R5-GMR; 2.62 log2 enrichment (interaction score) in the test with PUM1 PUF domain R8-TYK. Take “GGCUAGAACUAGUGGAUCCCCCGGCGCCCGGCGGCUCGAGCCCGGGUAAGCGUAAAUAGUCUGCAUGCCGCCGGGCGCCAUGCCUGCAGGUCGACUCUAGAAAACAUG”: in the test with PUM1 PUF domain R8-TYK, the binding signal is 2.07 log2 enrichment (interaction score). For the sequence “GGCUAGAACUAGUGGAUCCCCCGGCGCCCGGCGGCUCGAGCCCGGGUAAGUGUUAAUAGUCUGCAUGCCGCCGGGCGCCAUGCCUGCAGGUCGACUCUAGAAAACAUG”, in the test with PUM1 PUF domain R5-GMR, the binding signal is 1.23 log2 enrichment (interaction score). With “GGCUAGAACUAGUGGAUCCCCCGGCGCCCGGCGGCUCGAGCCCGGGUAAGUGGAAAUAGUCUGCAUGCCGCCGGGCGCCAUGCCUGCAGGUCGACUCUAGAAAACAUG”, the binding signal with PUM1 PUF domain R6-DFE is 2.5 log2 enrichment (interaction score). “GGCUAGAACUAGUGGAUCCCCCGGCGCCCGGCGGCUCGAGCCCGGGUAAGUCUAAAUAGUCUGCAUGCCGCCGGGCGCCAUGCCUGCAGGUCGACUCUAGAAAACAUG”: the binding signal with PUM1 PUF domain R7-KRL is 5.65 log2 enrichment (interaction score).

For the sequence “GGCUAGAACUAGUGGAUCCCCCGGCGCCCGGCGGCUCGAGCCCGGGUAAGUUUAAAUAGUCUGCAUGCCGCCGGGCGCCAUGCCUGCAGGUCGACUCUAGAAAACAUG”, the binding signal with PUM1 PUF domain R7-KRL is 5.24 log2 enrichment (interaction score).

For the sequence “GGCUAGAACUAGUGGAUCCCCCGGCGCCCGGCGGCUCGAGCCCGGGUAAGUGUAAGUAGUCUGCAUGCCGCCGGGCGCCAUGCCUGCAGGUCGACUCUAGAAAACAUG”, in the test with PUM1 PUF domain R3-RVA, the binding signal was 0.81 log2 enrichment (interaction score). As for “GGCUAGAACUAGUGGAUCCCCCGGCGCCCGGCGGCUCGAGCCCGGGUAAGUGUCAAUAGUCUGCAUGCCGCCGGGCGCCAUGCCUGCAGGUCGACUCUAGAAAACAUG”, the binding signal in the test with PUM1 PUF domain R5-FRM is 2.1 log2 enrichment (interaction score); in the test with PUM1 PUF domain R5-GMR, 3.28 log2 enrichment (interaction score). Consider “GGCUAGAACUAGUGGAUCCCCCGGCGCCCGGCGGCUCGAGCCCGGGUAAGUGUAAAAAGUCUGCAUGCCGCCGGGCGCCAUGCCUGCAGGUCGACUCUAGAAAACAUG”, for which the binding signal in the test with PUM1 PUF domain R2-GWF is 3.4 log2 enrichment (interaction score). “GGCUAGAACUAGUGGAUCCCCCGGCGCCCGGCGGCUCGAGCCCGGGUAAGGGUAAAUAGUCUGCAUGCCGCCGGGCGCCAUGCCUGCAGGUCGACUCUAGAAAACAUG”: the binding signal with PUM1 PUF domain R8-TYK was 3.38 log2 enrichment (interaction score).
